# Experimental data taken from PubChem BioAssay (NCATS).
# Inconclusive results are not listed. Active and inactive are the calls of the source. Calls come from the whole dose curve; as a rule, active = well fitted cell-killing curve with a large enough effect; inconclusive = small, poorly fitted or top-dose-only effect, or effect the other way; inactive = flat fitted curve, though single readings scatter. Non-standard residues stand in square brackets, D forms with d. Residues, ends and D or L forms follow the SMILES beside them. *: point of attachment. Nva = CCC[C@H](N)C(=O)O; Cbz = O=C(OCc1ccccc1)*
# Assay: qHTS of pediatric cancer cell lines to identify multiple opportunities for drug repurposing: Confirmatory screen for Rh18 cells (AID 1347125); note: nearly all actives have a fitted effect of over 55% in size
# Conditions: Rh18 rhabdomyosarcoma cells, viability; series mostly up to 45.9 µM; activity change, negative = cytotoxic: at the top concentration
# Procedure, shortened: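 Cells (500-1,000/well) rested 5 h, then received compounds for 48 h; metabolically active cells were measured by CellTiter-Glo luminescence. Final concentrations spanned up to 46 µM (MIPE, 11-point) or 0.59 nM-46 µM (NPC, 8-point) in primary screens, 11-point in follow-ups.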
# % is set by controls: 0 for no effect and ±100 for the full control effect; potency is the fitted concentration of half-maximal effect.
Compound,"activity change, negative = cytotoxic",Potency
COc1ccc(S(=O)(=O)Nc2cccnc2Nc2ccc(O)cc2)cc1,-14.2% (inactive),
COc1ccc(C=Cc2cc(OC)c(OC)c(OC)c2)cc1NC(=O)[C@H](N)CO,-18.8% (inactive),
C[C@@H](Oc1ccc2[nH]nc(C=Cc3cnn(CCO)c3)c2c1)c1c(Cl)cncc1Cl,,3.69 µM (active)
Cc1ccc([N+](=O)[O-])cc1S(=O)(=O)N(C)N=Cc1cnc2ccc(Br)cn12,,1.31 µM (active)
CNC(=O)Nc1ccc(-c2nc(N3CC4CCC(C3)O4)c3cnn(C4CCC5(CC4)OCCO5)c3n2)cc1,,0.233 µM (active)
Nc1nc2c(c(=O)[nH]1)N(C=O)[C@H](CNc1ccc(C(=O)N[C@@H](CCC(=O)O)C(=O)O)cc1)CN2,-7.85% (inactive),
C[C@H](NCc1ccc2c(c1)nc(NC(=O)c1ccc(-c3cn[nH]c3)s1)n2CCc1ccccc1)C(C)(C)C,,3.29 µM (active)
CCC[C@@H](C=O)NC(=O)[C@H](CC(C)C)NC(=O)[C@H](CC(C)C)NC(=O)OCc1ccccc1 (Cbz-Leu-Leu-[Nva]-aldehyde),,3.69 µM (active)
COC(=O)[C@@H]1[C@H]2C[C@@H]3c4[nH]c5ccccc5c4CCN3C[C@@H]2CC[C@@H]1O,-7.02% (inactive),
C=Cc1c(C)c2cc3nc(cc4[nH]c(cc5nc(cc1[nH]2)C(C)=C5CCC(=O)O)c(CCC(=O)OC)c4C)[C@@]1(C)C3=CC=C(C(=O)OC)[C@H]1C(=O)OC,-11.4% (inactive),
FC(F)c1nc2ccccc2n1-c1nc(N2CCOCC2)nc(N2CCOCC2)n1,,1.85 µM (active)
CC(C)(N)c1ccc(-c2nc3ccccc3nc2-c2ccccc2)cc1,,1.65 µM (active)
CC(C)(O)Cn1c(NC(=O)c2ccc(-c3cn[nH]c3)s2)nc2cc(CN3CCOCC3)ccc21,,1.31 µM (active)
Cn1cc(CNCC2CCN(c3ncc(C(=O)NO)cn3)CC2)c2ccccc21,,0.131 µM (active)
Oc1ccc(-c2ccc(-c3cc(Nc4cccc(CNC5CC5)c4)n[nH]3)cc2)c(O)c1,,16.5 µM (active)
Nc1ncn([C@@H]2O[C@H](CO)[C@@H](O)[C@@H]2O)c(=O)n1,,20.8 µM (active)
C#CCC(Cc1cnc2nc(N)nc(N)c2n1)c1ccc(C(=O)N[C@@H](CCC(=O)O)C(=O)O)cc1 (some centres not stated),10.4% (inactive),
COc1ccc(C(C)=O)c(O)c1,-15.4% (inactive),
COc1cc(OC)c(C=CS(=O)(=O)Cc2ccc(OC)c(NCC(=O)O)c2)c(OC)c1,-2.76% (inactive),

Compound,"activity change, negative = cytotoxic",Potency
CC(=O)N1CCN(c2ccc(OCc3nn(C)c(C)c3-c3cccc4c(CCCOc5cccc6ccccc56)c(C(=O)O)n(Cc5cccnc5)c34)cc2)CC1,-9.16% (inactive),
CNC(=O)c1ccc(Nc2cc(Nc3ccccc3S(=O)(=O)C(C)C)c3cc[nH]c3n2)nc1,,18.5 µM (active)
CC(C=CC(=O)NO)=C[C@@H](C)C(=O)c1ccc(N(C)C)cc1,,0.928 µM (active)
CC(C)C[C@H](NC(=O)[C@@H](NC(=O)c1cccc(-c2ccccc2)n1)[C@@H](C)O)B(O)O,,0.0827 µM (active)
O=S(=O)(O)CCSSCCS(=O)(=O)O,-5.21% (inactive),
COc1cc([C@@H]2c3cc4c(cc3[C@H](O)[C@H]3COC(=O)[C@@H]23)OCO4)cc(OC)c1OC,-7.28% (inactive),
C=CC(=O)N1CCc2ccc(-n3c(=O)ccc4cnc5ccc(-c6cnn(C)c6)cc5c43)cc21,-24.4% (inactive),
CC(C)C[C@@H](C=O)NC(=O)[C@H](CC(C)C)NC(=O)[C@H](CC(C)C)NC(=O)OCc1ccccc1 (Cbz-Leu-Leu-Leu-aldehyde),,1.65 µM (active)
CN(C)c1ccc(C(=O)NCCCCCCC(=O)NO)cc1,,1.47 µM (active)
CC(C(C)N1CC(=O)NC(=O)C1)N1CC(=O)NC(=O)C1 (configuration not stated),-14% (inactive),
CC1(C)O[C@@H]2C[C@H]3[C@@H]4CCC5=CC(=O)C=C[C@]5(C)[C@@H]4[C@@H](O)C[C@]3(C)[C@]2(C(=O)CO)O1,0.643% (inactive),
NS(=O)(=O)OC[C@@H]1C[C@@H](n2ccc3c(N[C@H]4CCc5ccccc54)ncnc32)C[C@H]1O,-15.6% (inactive),
CCc1cc(C(C)=NOCc2ccc(C3CCCCC3)c(C(F)(F)F)c2)ccc1CN1CC(C(=O)O)C1,-24.5% (inactive),
N#Cc1c(NC(=O)c2cccc3ccccc23)sc2c1CCCC2,-7.89% (inactive),
N#CNC(=NCCCCCCOc1ccc(Cl)cc1)Nc1ccncc1,,0.0465 µM (active)
C=C1C(=CC=C2CCC[C@]3(C)[C@@H]([C@H](C)CCCC(C)(C)O)CC[C@@H]23)C[C@@H](O)C[C@@H]1O,-13.5% (inactive),
CC(=O)O[C@@]12CO[C@H]1C[C@H](O)[C@@]1(C)C(=O)[C@H](O)C3=C(C)[C@@H](OC(=O)C(O)[C@@H](NC(=O)OC(C)(C)C)c4ccccc4)C[C@@](O)([C@@H](OC(=O)c4ccccc4)[C@@H]21)C3(C)C (some centres not stated),-17.1% (inactive),
Cc1cc(Nc2ncc3c(n2)N(C)C(=O)N(c2cc(NC(=O)c4cccc(C(F)(F)F)c4)ccc2C)C3)n(C)n1,,0.737 µM (active)
